PubChem BioAssay (EPA / NIEHS)
Results filed as inconclusive are left out. Active and inactive are the calls of the source. The calls were made as follows, unless noted: active = hit-call score of the fitted dose curve at least 0.9, where 1 is the maximum; inconclusive = response in the unintended direction; inactive = score below 0.9.

How the values were obtained:
[1] = CCTE_Mundy_HCI_iCellGluta_NOG_NeuriteCount: CCTE's Neurite Outgrowth Assay in iCellGluta cells for Neurite Count, Mundy Lab (AID 2284342);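 also: chemical exposure about 48 hours starting 2 hours after plating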
[2] = CCTE_Mundy_HCI_iCellGluta_NOG_NeuronCount: CCTE's Neurite Outgrowth Assay in iCellGluta cells for Neuron Count, Mundy Lab (AID 2284340);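 also: cells fixed about 48 h after compound addition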
Method in brief: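 Neuron count read by automated high-content imaging of Hoechst 33342 and betaIII-tubulin/Alexa Fluor-488 labelling in human iPSC glutamatergic neurons. Activity fitted relative to DMSO.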

[3] = CCTE_Deisenroth_H295R-HTRF_384WELL_ESTRADIOL: CCTE's H295R-HTRF Assay Evaluation of Estradiol Concentration, Deisenroth Lab (AID 2284361; active = hit-call score of the fitted dose curve at least 0.9, where 1 is the maximum; inactive = score below 0.9); conditions: actives raise or lower the signal
Method in brief: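 Estradiol secreted into medium by H295R adrenocortical cells, quantified by HTRF after 48 h dosing over a nine-point 0.001 - 100 uM final range; gain or loss versus DMSO. Parallel ATP-luminescence viability readout; n=5 experiments.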

[4] = CCTE_Deisenroth_H295R-HTRF_384WELL_TESTOSTERONE: CCTE's H295R-HTRF Assay Evaluation of Testosterone Concentration, Deisenroth Lab (AID 2284373; active = hit-call score of the fitted dose curve at least 0.9, where 1 is the maximum; inactive = score below 0.9); conditions: actives raise or lower the signal
Method in brief: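 Testosterone secreted into medium was quantified by direct HTRF immunoassay after a 48 h treatment of H295R adrenocortical cells (nine concentrations, 0.001–100 uM final). Gain or loss fitted relative to DMSO; CellTiter-Glo viability read on same plates.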

[5] = CCTE_Deisenroth_H295R-HTRF_384WELL_CTOX: Cytotoxicity Assessment in CCTE's H295R-HTRF Assay, Deisenroth Lab (AID 2284380)
Method in brief: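 Luminescent ATP viability readout (CellTiter-Glo 2.0), multiplexed on plates used for hormone sampling, after 48 h chemical exposure. Human H295R cells; final concentrations 0.001–100 uM in nine steps, technical triplicates, five experiments; DMSO baseline.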

TTR (gene 7276) = experiment: CCTE_GLTED_hTTR_0.125uM: CCTE's human Transthyretin (hTTR) Inhibition Assay, with 0.125uM TTR, Great Lakes Toxicology and Ecology Division (GLTED) Lab (AID 2284431; active = hit-call score of the fitted dose curve at least 0.9, where 1 is the maximum; inactive = score below 0.9;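 also: hits lower the fluorescence signal relative to DMSO baseline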)
Method in brief: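 Fluorescence (380 ex, 475 em) reported the ANSA probe remaining bound to 0.125uM human transthyretin. Chemicals were incubated with the protein for 2 hours; activity was scored as loss of signal against DMSO negative control.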

[6] = VALA_TUBIPS_Agonist_CellCount: Viability Assessment in the VALA Sciences human iPS-derived Endothelial Tubule Formation (TUBIPS) Agonism Assay (AID 2284338)
SERPINA7 (gene 6906) = experiment: CCTE_GLTED_hTBG: CCTE's human Thyroxine-binding Globulin (TBG) Inhibition Assay, Great Lakes Toxicology and Ecology Division (GLTED) Lab (AID 2284343);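 also: active chemicals lower fluorescence versus DMSO baseline by displacing probe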
Method in brief: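 Steps: combine TBG with chemical; incubate 2 hours so that disruptors release ANSA; record fluorescence (380 ex, 475 em). Loss of signal was fitted against DMSO controls.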

**Q.** For `CN1COCN(Cc2cnc(Cl)s2)C1=N[N+](=O)[O-]`, which outcome [1] is on record?
**A.** inactive

**Q.** Which outcome [2] does the source give for `CCCSP(=O)(OCC)SCCC` here?
**A.** inactive

**Q.** And the outcome [1]?
**A.** inactive

**Q.** Which results are given for `CC(C1CC1)C(O)(Cn1cncn1)c1ccc(Cl)cc1` (centres undefined)?
**A.** outcome [3]: inactive; outcome [4]: inactive; outcome [5]: inactive

**Q.** Which AC50 (TTR (gene 7276)) does the source give for `Nc1c(Cl)cc([N+](=O)[O-])cc1Cl` here?
**A.** 0.176 µM (active)

**Q.** Which results are given for `CCCOCC(=Nc1ccc(Cl)cc1C(F)(F)F)n1ccnc1`?
**A.** AC50 [3]: 270 nM (active); AC50 [4]: 414 nM (active); outcome [5]: inactive; AC50 (TTR (gene 7276)): 3.56 µM (active)

**Q.** Which outcome [6] does the source give for `S=C1NCCN1` here?
**A.** inactive

**Q.** What about the outcome [2] of the same compound?
**A.** inactive

**Q.** And the outcome [1]?
**A.** inactive

**Q.** What does the source list for `C[N+]1(C)CCCCC1`?
**A.** outcome [2]: inactive; outcome [1]: inactive

**Q.** Which results are given for `CC(C)N(C(=O)SCC(Cl)=C(Cl)Cl)C(C)C`?
**A.** AC50 [2]: 22.4 µM (active); AC50 [1]: 23.2 µM (active)

**Q.** For `CC[C@H](C)[C@H]1O[C@]2(C=C[C@@H]1C)C[C@@H]1C[C@@H](C/C=C(\C)[C@@H](O[C@H]3C[C@H](OC)[C@@H](O[C@H]4C[C@H](OC)[C@@H](NC)[C@H](C)O4)[C@H](C)O3)[C@@H](C)/C=C/C=C3\CO[C@@H]4[C@H](O)C(C)=C[C@@H](C(=O)O1)[C@]34O)O2`, which AC50 [2] is on record?
**A.** 0.896 µM (active)

**Q.** And the AC50 [1]?
**A.** 0.824 µM (active)

**Q.** For `Cc1ccn2nc(S(=O)(=O)Nc3c(F)cccc3F)nc2n1`, which outcome (SERPINA7 (gene 6906)) is on record?
**A.** inactive

**Q.** For `FC(F)C(F)(F)OCC(Cn1cncn1)c1ccc(Cl)cc1Cl` (centres undefined), which AC50 (SERPINA7 (gene 6906)) is on record?
**A.** 10.1 µM (active)

**Q.** Which AC50 [2] does the source give for `CON=C(C(=O)OC)c1ccccc1CON=C(C)c1cccc(C(F)(F)F)c1` here?
**A.** 50 µM (active)

**Q.** And the AC50 [1]?
**A.** 24.6 µM (active)

**Q.** What does the source list for `CCOP(=S)(OCC)OC(Cl)C(Cl)(Cl)Cl` (centres undefined)?
**A.** outcome [2]: inactive; outcome [1]: inactive; AC50 (TTR (gene 7276)): 33.2 µM (active)

**Q.** With `CC1(C(=O)Nc2ccc(O)c(Cl)c2Cl)CCCCC1` as the compound, how does the AC50 (TTR (gene 7276)) read?
**A.** 7.98 µM (active)

**Q.** With `CSC1=N[C@@](C)(c2ccccc2)C(=O)N1Nc1ccccc1` as the compound, how does the outcome [2] read?
**A.** inactive

**Q.** What about the outcome [1] of the same compound?
**A.** inactive

**Q.** For `CCOP(=S)(OCC)SCCSCC`, which outcome [2] is on record?
**A.** inactive

**Q.** And the AC50 (SERPINA7 (gene 6906))?
**A.** 13.9 µM (active)

**Q.** For `C=C(C)[C@H]1Cc2c(ccc3c2O[C@@H]2COc4cc(OC)c(OC)cc4[C@@H]2C3=O)O1`, which AC50 [2] is on record?
**A.** 0.0672 µM (active)

**Q.** What about the AC50 [1] of the same compound?
**A.** 0.907 µM (active)

**Q.** For `CCCSP(=O)(OCC)Oc1ccc(Br)cc1Cl` (centres undefined), which AC50 (SERPINA7 (gene 6906)) is on record?
**A.** 14.1 µM (active)

**Q.** And the AC50 (TTR (gene 7276))?
**A.** 3.6 µM (active)

**Q.** For `CCOP(=S)(OCC)Oc1ccc([N+](=O)[O-])cc1`, which outcome [2] is on record?
**A.** inactive

**Q.** And the outcome [1]?
**A.** inactive

**Q.** What about the AC50 (SERPINA7 (gene 6906)) of the same compound?
**A.** 11.6 µM (active)

**Q.** Which outcome [2] does the source give for `CCOP(=O)(OCC)Oc1cc(C)nc(C(C)C)n1` here?
**A.** inactive

**Q.** What about the outcome [1] of the same compound?
**A.** inactive

**Q.** What does the source list for `CN(C)[C@@H]1C(=O)C(C(N)=O)=C(O)[C@@]2(O)C(=O)C3=C(O)c4c(O)cccc4[C@@](C)(O)[C@H]3[C@H](O)[C@@H]12`?
**A.** AC50 [6]: 9.92 µM (active); AC50 [2]: 13.4 µM (active); AC50 [1]: 19.9 µM (active)

**Q.** With `Cc1cc(C2CC2)nc(Nc2ccccc2)n1` as the compound, how does the AC50 (TTR (gene 7276)) read?
**A.** 14.8 µM (active)

**Q.** What does the source list for `O=[N+]([O-])c1cc(C(F)(F)F)c(Cl)c([N+](=O)[O-])c1Nc1ncc(C(F)(F)F)cc1Cl`?
**A.** outcome [6]: inactive; AC50 [2]: 3.14 µM (active); AC50 [1]: 0.937 µM (active); AC50 (SERPINA7 (gene 6906)): 0.388 µM (active); AC50 (TTR (gene 7276)): 0.0665 µM (active)

**Q.** Which results are given for `CCOP(=S)(Oc1cnc(C(C)(C)C)nc1)OC(C)C` (centres undefined)?
**A.** AC50 [2]: 16 µM (active); AC50 [1]: 23.9 µM (active); AC50 (SERPINA7 (gene 6906)): 16.7 µM (active)

**Q.** For `C[Si](Cn1cncn1)(c1ccc(F)cc1)c1ccc(F)cc1`, which AC50 (SERPINA7 (gene 6906)) is on record?
**A.** 4.09 µM (active)

**Q.** What about the AC50 [3] of the same compound?
**A.** 968 nM (active)

**Q.** And the outcome [4]?
**A.** inactive

**Q.** And the outcome [5]?
**A.** inactive

**Q.** With `CC1=NNC(=O)N(/N=C/c2cccnc2)C1` as the compound, how does the outcome [6] read?
**A.** inactive

**Q.** And the outcome [2]?
**A.** inactive

**Q.** And the outcome [1]?
**A.** inactive

**Q.** With `COP(=O)(OC)OC(Br)C(Cl)(Cl)Br` (centres undefined) as the compound, how does the AC50 [2] read?
**A.** 21.7 µM (active)

**Q.** What about the AC50 [1] of the same compound?
**A.** 16.4 µM (active)

**Q.** Which outcome [2] does the source give for `CC(=NC#N)N(C)Cc1ccc(Cl)nc1` here?
**A.** inactive

**Q.** What about the outcome [1] of the same compound?
**A.** inactive

**Q.** For `CCOP(=O)(NC(C)C)Oc1ccc(SC)c(C)c1` (centres undefined), which AC50 [2] is on record?
**A.** 51 µM (active)

**Q.** What about the outcome [1] of the same compound?
**A.** inactive

**Q.** What about the AC50 (SERPINA7 (gene 6906)) of the same compound?
**A.** 14.6 µM (active)

**Q.** For `O=C(O)c1cc(Oc2ccc(C(F)(F)F)cc2Cl)ccc1[N+](=O)[O-]`, which AC50 (SERPINA7 (gene 6906)) is on record?
**A.** 4.45 µM (active)

**Q.** What does the source list for `COP(=O)(NC(C)=O)SC` (centres undefined)?
**A.** outcome [2]: inactive; outcome [1]: inactive

**Q.** With `COc1cccc(C(=O)NN(C(=O)c2cc(C)cc(C)c2)C(C)(C)C)c1C` as the compound, how does the AC50 (TTR (gene 7276)) read?
**A.** 20.6 µM (active)

**Q.** Which results are given for `CCCCOC(=O)c1ccccc1C(=O)O`?
**A.** AC50 [3]: 54900 nM (active); outcome [4]: inactive; outcome [5]: inactive

**Q.** For `CCCCN(CC)c1c([N+](=O)[O-])cc(C(F)(F)F)cc1[N+](=O)[O-]`, which AC50 (SERPINA7 (gene 6906)) is on record?
**A.** 2.78 µM (active)

**Q.** With `CCC(CC)Nc1c([N+](=O)[O-])cc(C)c(C)c1[N+](=O)[O-]` as the compound, how does the AC50 (SERPINA7 (gene 6906)) read?
**A.** 1.64 µM (active)

**Q.** What about the AC50 (TTR (gene 7276)) of the same compound?
**A.** 0.448 µM (active)

**Q.** What does the source list for `CCCCSP(=O)(SCCCC)SCCCC`?
**A.** AC50 [2]: 49.9 µM (active); outcome [1]: inactive
